An excerpt weighted towards active compounds, which were near 6.6% of everything screened.
Gli-Sufu block: blocks Gli-Sufu signaling in a luciferase reporter; Sufu-KO-LIGHT fibroblasts, Gli luciferase reporter luminescence; AID 588413; 0.74% of 340,000 active; inhibition, % at 5 µM;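 active means inhibition above about 55%, limit read from the data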
Mdm2-MdmX inh: disrupts the human Mdm2-MdmX interaction | inhibition, % at 8 µM | O15151+Q00987 | 3% of 330,000 active | SaOS-2 split-luciferase Mdm2/MdmX complementation, luminescence;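 active means inhibition of at least 50% at 8 µM in the primary screen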
Target sequence (O15151 whole entry, looked up): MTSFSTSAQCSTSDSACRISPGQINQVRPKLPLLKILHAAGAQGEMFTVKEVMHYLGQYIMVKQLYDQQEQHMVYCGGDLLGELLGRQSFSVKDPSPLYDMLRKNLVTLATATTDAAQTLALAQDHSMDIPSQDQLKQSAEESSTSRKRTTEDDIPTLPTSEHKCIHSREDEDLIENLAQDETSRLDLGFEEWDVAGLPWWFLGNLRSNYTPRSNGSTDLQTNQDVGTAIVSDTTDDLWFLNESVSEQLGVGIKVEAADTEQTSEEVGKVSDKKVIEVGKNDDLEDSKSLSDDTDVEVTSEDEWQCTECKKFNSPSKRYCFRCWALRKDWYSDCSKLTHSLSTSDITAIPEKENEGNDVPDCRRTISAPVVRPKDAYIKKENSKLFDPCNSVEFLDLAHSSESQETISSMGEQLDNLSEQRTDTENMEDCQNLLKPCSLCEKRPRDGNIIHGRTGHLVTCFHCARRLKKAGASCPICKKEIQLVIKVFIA
Target sequence (Q00987 whole entry, looked up): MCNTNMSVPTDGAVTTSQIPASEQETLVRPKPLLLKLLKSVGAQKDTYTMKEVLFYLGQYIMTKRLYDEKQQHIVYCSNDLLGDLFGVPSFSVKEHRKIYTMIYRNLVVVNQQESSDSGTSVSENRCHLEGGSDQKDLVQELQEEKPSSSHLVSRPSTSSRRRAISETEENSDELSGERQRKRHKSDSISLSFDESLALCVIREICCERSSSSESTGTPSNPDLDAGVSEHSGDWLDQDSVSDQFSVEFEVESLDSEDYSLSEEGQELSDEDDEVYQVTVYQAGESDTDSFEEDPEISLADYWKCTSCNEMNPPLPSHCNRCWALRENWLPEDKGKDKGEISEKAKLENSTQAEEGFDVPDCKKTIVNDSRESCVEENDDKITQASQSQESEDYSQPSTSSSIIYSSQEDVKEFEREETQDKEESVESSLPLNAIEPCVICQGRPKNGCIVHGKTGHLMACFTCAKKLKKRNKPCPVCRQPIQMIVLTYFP
Beta apoptosis: beta cell apoptosis inhibition; INS-1E cytokine-induced death, ATP luminescence, 48 h; percent of positive-control rescue, neutral wells zero; protection from apoptosis, % (test concentration not listed); 0.8% of 300,000 active; AID 435005;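 active means Every replicate reaches about 75%, or at least half do and their mean reaches it too, limit read from the data; inconclusive means At least half of replicates reach the limit but their mean does not; inactive means Under half of replicates reach the limit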;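 further: higher means more ATP so stronger rescue from cytokine killing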
NR3A LBD binder: NR3A (human) ligand-binding domain modulation; NR3A LBD differential scanning fluorimetry, Tm shift; 0% = protein alone, 100% = glycine-bound protein; Tm shift relative to glycine control, % at 25 µM; 2.5% of 340,000 active;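 active means melting temperature shift of at least 10% of the positive control shift, at one fixed dose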
CSC inhib: cancer stem cell inhibition | 1.1% of 300,000 active | cancer stem cell-like cells viability, luminescence | AID 2717 | inhibition, % at 7.5 µM; in the data active means inhibition above about 75%; inconclusive means no clear call, values can overlap the other calls; tested in HMLE shEcad cells
MPTP inh: permeability transition pore inhibition. isolated mouse mitochondria, Ca2+ swelling absorbance, 30 min. inhibition, % at 10 µM. 1.4% of 360,000 active. AID 602449;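 active means inhibition of 50% or more, scaled per plate between neutral and stimulator controls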
Rh123 counter: Rhodamine 123 counter-screen of mitochondrial pore hits. shares compounds with MPTP inh. isolated mitochondria, membrane potential, Rhodamine 123 fluorescence. inhibition, % at 10 µM. 78% of 5,000 active. AID 624504; in the data active means inhibition above about 22%
MPTP abs DR: dose response confirmation of mitochondrial permeability transition pore inhibitors; IC50, µM; isolated mitochondria swelling, absorbance; shares compounds with MPTP inh; 58% of 780 active; AID 651561; in the data active means IC50 below about 20 µM
MPTP counter DR: MPTP inhibitor counter-screen activity, dose response; shares compounds with MPTP inh; isolated mitochondria counterscreen, fluorescence read-out; IC50, µM; 49% of 780 active; in the data active means IC50 below about 80 µM
A number is an active result; n = inactive; u = inconclusive; x = not tested or not shown.

SMILES	Gli-Sufu block	Mdm2-MdmX inh	Beta apoptosis	NR3A LBD binder	CSC inhib	MPTP inh	Rh123 counter	others
O=C(CCc1ccccc1)NC(NC(=S)Nc1ccc(Br)cc1)C(Cl)(Cl)Cl (stereo not drawn)	n	n	n	14	n	81	81
Cc1ccc(N(Cc2ccccc2)C(=O)c2ccc(F)c(S(=O)(=O)N3CCOCC3)c2)cc1	n	n	n	n	n	n	x
COc1ccccc1OCC(=O)N1CCCC(Nc2ccc(F)c(F)c2)C1 (stereo not drawn)	n	n	n	n	n	n	x
COc1ccc(CNC(=O)c2cc(-c3cc(C)cc(C)c3O)n[nH]2)cc1	n	n	n	n	n	n	x
COc1ccc(C(O)c2nc(-c3ccncc3)cs2)cc1 (stereo not drawn)	x	x	x	x	x	56.6	66.2
Cc1ccc(-c2noc(CCC(=O)NCC3CCN(Cc4cccc(C)c4)CC3)n2)cc1	n	n	n	n	n	67	n	MPTP abs DR=8.8;MPTP counter DR=24
CC(=O)c1ccc(S(=O)(=O)NCC(=O)NC(c2nc3ccccc3[nH]2)C(C)C)cc1 (stereo not drawn)	n	n	n	n	n	n	x
CCc1nc2ccc(C(=O)NCCOc3ccc(OC)cc3)cn2c1N(C=O)Cc1ccc(OC)cc1	x	x	x	x	x	n	x
CCOC(=O)c1ccc(NC(=O)CCc2nc(-c3cccc(C)c3)no2)cc1	n	n	n	n	n	85	91
CCc1nc2ccc(C(=O)NCCCn3ccnc3)cn2c1N(C)C(=O)c1cccc(OC)c1	x	x	x	x	x	n	x
CCC(=O)NC(c1ccco1)c1cc(Br)c2cccnc2c1O (stereo not drawn)	x	x	x	x	x	n	x
CCCn1nc([N+](=O)[O-])c(C(C#N)c2nc3ccccc3o2)c(Cl)c1=O (stereo not drawn)	n	n	n	n	79	101	50
COC(=O)c1nn(-c2ccccc2)c2nnc(Cc3ccc(C)cc3)c(=O)n12	n	n	n	n	n	n	x
O=C(CN1CCN(Cc2ccc(Cl)cc2)C1=O)NCCCN1CCN(c2ccc(F)cc2)CC1	n	n	n	n	n	69	n	MPTP abs DR=11;MPTP counter DR=12
O=S(=O)(NCC(Nc1ccccc1)c1ccccc1)c1ccc(Cl)cc1 (stereo not drawn)	n	n	n	17.1	n	51.5	74.1
CCCCCCCCNc1ncnc2[nH]ncc12	n	x	x	n	x	71	71
CCOC(=O)C1=C(O)c2ccccc2C(=O)/C1=C\c1ccc(CC)cc1	n	x	n	n	n	67	77
CCOc1ccc(OCC(=O)OCC(=O)NCC2CCCO2)cc1 (stereo not drawn)	n	n	n	n	x	n	x
C=CCn1c(SCN2C(=O)c3ccccc3C2=O)nc2ccc(Cl)cc2c1=O	x	n	98	n	n	90	90
Clc1ccc(CSc2cnnc3ccccc23)cc1Cl	n	x	x	n	x	n	x
COc1ccc(C(=O)c2ccc([N+](=O)[O-])cc2)c(OC)c1OC	n	x	x	n	x	n	x
CC(=O)Nc1ccc(C)c([N+](=O)[O-])c1	n	n	n	n	n	n	x
Cc1nn(-c2ccccc2)c2c1C(c1cccs1)C(C#N)=C(N)O2 (stereo not drawn)	n	n	n	n	n	75	n
C/C(=N\NS(=O)(=O)c1ccccc1)c1cc(Cl)cc(Cl)c1O	n	n	n	n	n	62	75
CC(=O)C1=C(O)C(=O)N(c2ccc(Br)cn2)C1c1ccc(F)cc1 (stereo not drawn)	n	n	n	n	n	n	x
SMILES	Gli-Sufu block	Mdm2-MdmX inh	Beta apoptosis	NR3A LBD binder	CSC inhib	MPTP inh	Rh123 counter	others
Nc1ccc2c3c(cccc13)C(=O)N(c1ccccc1)C2=O	n	x	x	n	x	n	x
CC(=O)Nc1ccc(NC(=O)COC(=O)CCc2nc3ccccc3s2)cc1	n	n	n	n	n	n	x
O=C(NCCc1cn2ccccc2n1)c1cc(COc2ccc3ncccc3c2)on1	n	n	104.1	n	n	101.5	92.4
CC1=NN(C(N)=S)C(=O)C1N=Nc1c(Br)cc(Br)cc1Br (stereo not drawn)	n	n	n	n	77	56	78
COc1ccc(S(=O)(=O)N2CCN(c3ccc(C)cc3C)CC2)cc1OC	n	n	n	n	n	57	82
CCC(C)NCCCCOc1cc(C)cc(C(C)C)c1 (stereo not drawn)	n	n	n	n	n	n	x
CC(C)(C)OC(=O)N1CCN(C(=O)c2[nH]cnc2C(=O)N[C@@H](Cc2ccccc2)C(=O)OCc2ccccc2)CC1	n	n	n	n	n	n	x
COc1ccccc1CNc1nc(NCc2ccccc2OC)c2sccc2n1	x	x	x	x	x	85	115
CCN(CC)CCSC(=O)C(c1ccccc1)c1ccccc1	x	x	x	x	x	65	n	MPTP abs DR=n;MPTP counter DR=n
COc1cc(CNCCO)ccc1OCC(=O)Nc1ccc(Br)cc1	n	n	n	n	n	59	n	MPTP abs DR=n;MPTP counter DR=n
CCOc1ccc(Cl)cc1-c1cc(C(=O)Nc2cc(OC)ccc2OC)[nH]n1	x	x	x	x	x	n	x
CCOC(=O)C1(Cc2ccccc2)CCCN(Cc2cnn(CC)c2)C1 (stereo not drawn)	n	n	n	n	n	64	n	MPTP abs DR=n;MPTP counter DR=n
CC(=O)c1ccc(Oc2cc(-c3ccccc3)nc(-c3ccccc3)n2)cc1	n	n	n	n	n	53	n	MPTP abs DR=n;MPTP counter DR=n
CS(=O)(=O)n1nc(C(=O)N2CCOCC2)nc1N	n	n	n	n	n	n	x
COc1ccc(CN2C[C@@H](CO)O[C@@H](n3cnc4c(NCc5ccncc5)ncnc43)C2)cc1	x	x	x	x	x	n	x
O=C1NC2(CCCCCC2)C(=O)N1Cc1c(F)cccc1Cl	n	n	n	n	n	n	x
CCOC(=O)/C(C#N)=C1/C=C(C)NC(c2ccccc2O)=N1	n	n	n	14	n	94	89
O=C1c2cccc(OCc3ccc(F)cc3)c2CCN1Cc1ccc(F)cc1	n	n	n	n	n	79.4	83.2
O=c1c2ccccc2c(C=NCc2ccccn2)c(O)n1-c1ccccc1	n	n	n	n	n	n	x
Cc1cc(C(C)(C)C)ccc1OCCCCN1CCCC1	n	n	n	n	u	51	n	MPTP abs DR=6.8;MPTP counter DR=13
Cc1ccc(OCC(=O)OCC(=O)NC2CC2)cc1C	n	n	n	n	n	n	x
O=[N+]([O-])c1ccc(NC(=S)N2CCc3ccccc3C2)cc1	n	n	n	n	n	58	65
CCn1c(C)nc([N+](=O)[O-])c1Sc1ccc(F)cc1	n	n	n	n	x	76.6	n	MPTP abs DR=n;MPTP counter DR=n
